# Laboratory results as given in PubChem BioAssay AID1578 (Sanford-Burnham Center for Chemical Genomics, 2009).
# Among all 290,000 compounds or so, about 3,000 (1%) were called active. The list comes from a sample in which actives are over-represented; it also holds similar structures and randomly drawn compounds. Values without a mark were called inactive. Rule as the data show it: active = inhibition mostly above about 36% (no sharp cut-off); inactive = mostly below about 34%.
# Assay: inhibition of NOD1-driven NF-kB reporter – cell-based, luminescence, uHTS, primary screen (AID 1578);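 also: HEK-293T reporter cells stimulated with the NOD1 agonist gamma-tri-DAP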
# Conditions: NOD1-driven NF-kB luciferase reporter cells, at 4 µM, stronger effect = higher value
row,SMILES,inhibition
1,COc1ccc(C(=O)NC(=S)N(C)Cc2ccccc2)cc1Br,45% (active)
2,COc1cc(/C=C2\C(=O)ON=C2c2ccccc2)cc(Br)c1O,13.8%
3,N=C(N)N=Nc1c(O)[nH]c2ccc(Br)cc12,-31.8%
4,COc1ccc(OCc2cc(C(=O)N(C)Cc3nnc(C)o3)no2)c(Cl)c1,-5.8%
5,Cc1cc(C)c(-n2c(SCCS(=O)(=O)c3ccc(F)cc3)n[nH]c2=O)c(C)c1,69.7% (active)
6,Cc1ccc(C)c(S(=O)(=O)NCc2ccncc2)c1,34.2%
7,O=C(O)/C(=C\c1ccccc1OC(F)F)Sc1nnc(-c2ccc(F)cc2)o1,32.5% (active)
8,COc1ccc(CSc2nc(C)[nH]c2[N+](=O)[O-])cc1[N+](=O)[O-],-4.2%
9,O=C1/C(=C/c2ccc([N+](=O)[O-])cc2)C=C(c2ccccc2)N1c1ccc(O)cc1,28.6%
10,N#C/C(=C(/O)COC(=O)c1ccc(O)cc1)c1nc2ccccc2[nH]1,-5.6%
11,C=CCn1c(SCCOc2ccc(OC)cc2)nnc1C(C)NC(=O)c1ccc(OC)cc1 (configuration not stated),5.8%
12,COc1ccc(C(=O)Nn2c(SCC(=O)NCc3ccccc3)nc3ccccc3c2=O)cc1,18.4%
13,CO/N=C(/CS(=O)c1ccc(Br)cc1)c1ccc(OC)cc1 (configuration not stated),-16%
14,COc1ccccc1/C(O)=C(\C#N)c1nc2ccccc2[nH]1,5.5%
15,CCN(Cc1cc2ccccc2[nH]c1=O)S(=O)(=O)c1ccc(OC)cc1,-5.3%
16,CC(C)=CC(=O)Nc1c(C)cc(C)cc1Cl,-18%
17,Cn1c(SCC(=O)c2ccc(F)cc2)nnc1-c1ccccc1N,-7.5%
18,CN(C(=O)Nc1ccc(Cl)cc1)c1c2c(nn1C)CCCC2,-14.8%
19,N#C/C(=C(/O)c1ccc(Cl)cc1)c1nc2ccccc2[nH]1,3.5%
20,CC1(C)CC(N2CCCC2)=CC(=[N+]2CCCCC2)C1,-30.9%
21,O=C(Cc1ccc(Br)cc1)OCC(=O)N1CCc2ccccc2C1,-12.8%
22,O=C1NN(c2ccccc2)C(=O)/C1=C\c1cccn1-c1ccc(Cl)c([N+](=O)[O-])c1,86.9% (active)
23,CC[n+]1c(/C=C/c2ccc(OC)c(OC)c2)ccc2ccccc21,-81.5%
24,Cc1ccc(C(=O)N2CCCC(C(=O)c3ccc(Oc4ccccc4)cc3)C2)cn1 (configuration not stated),61% (active)
25,Cc1ccc(/C=N/NC(=S)N2CCOCC2)cc1,39.7%

row,SMILES,inhibition
1,CCCCC(=O)NC(c1cccs1)c1cc(Cl)c2cccnc2c1O (configuration not stated),-31.4%
2,CCCCn1c2c(c(=N)c3ccccc31)CCC2,-6.7%
3,Cc1ccc(/C=C2/SC(=S)N(CCCC(=O)Nc3cc([N+](=O)[O-])ccc3O)C2=O)cc1,71.1% (active)
4,OC(COC(c1ccc(Cl)cc1)c1ccc(Cl)cc1)CN1CCCC1 (configuration not stated),-28.8%
5,Cc1cc(C(=O)N/N=C/c2ccc([N+](=O)[O-])o2)c(C)o1,1.4%
6,CC1=NCCN1S(=O)(=O)c1cc([N+](=O)[O-])ccc1Cl,-40.2%
7,O=C(N/N=C\c1cccc([N+](=O)[O-])c1O)C1COc2ccccc2O1 (configuration not stated),-14.4%
8,N#Cc1cccc(-n2c(-c3ccccc3)nnc2-c2ccccc2)c1C#N,11.5%
9,Cc1ccc(C(=O)/C=C/c2ccccc2)o1,-0.9%
10,Cc1cccc(/C=N/Nc2ccc3ccccc3n2)c1,63.5% (active)
11,Cc1ccc(C(=O)/C=C/c2ccc(Br)cc2)o1,21%
12,C/C(=N\NC(=S)Nc1cccc(C)c1)c1ccccc1,-16.7%
13,Nc1ccccc1Nc1ccccc1,48.8%
14,Cc1cc(C)cc(NC(=O)c2ccc(CSc3nnnn3C)cc2)c1,-44.7%
15,COc1ccc(NC(=O)CC(C(=O)O)N2CCCCC2)cc1 (configuration not stated),2.5%
16,CCOC(=O)C1CCN(S(=O)(=O)c2cccc3nonc23)CC1,-27.8%
17,c1ccc(-c2nc(-c3ccccn3)no2)cc1,54.3% (active)
18,CCOC(=O)c1cnc(SCC(=O)Nc2ccc(N3CCOCC3)cc2)nc1N,-15%
19,O=[N+]([O-])c1ccc(S(=O)(=O)N/N=C/c2ccco2)cc1,-34.8%
20,Cc1csc(NC(=O)c2ccc(N3CCCC3=O)cc2)n1,39.5% (active)
21,Cc1cccc(-n2c(C)cc(C(=O)NC3CCCCC3)c2C)c1,-17.7%
22,O=C(COc1ccc2ccc(=O)oc2c1)Nc1cccnc1,-31.3%
23,CCn1nc(C)c(Br)c1Nc1ccc(Br)cc1,7.5%
24,Cc1nnc(SCC(=O)O)s1,-10.4%
25,Cc1cc(C(=O)NC2CC(C)(C)Cc3c2cnn3-c2ccccc2C)c(C)o1 (configuration not stated),-10.6%

row,SMILES,inhibition
1,Nc1cc(-c2cccc(Br)c2)nn1Cc1ccccc1,-9.7%
2,Cc1cc(NC(=O)CSc2nc(Cc3ccc(O)cc3)c(C)[nH]2)no1,29.2%
3,O=C(CSc1ccc2c(c1)OCCO2)Nc1ccc(N2CCOCC2)cc1,-37.2%
4,CCOC(=O)CCSc1nc(-c2ccccc2)cc(C(F)(F)F)n1,-31.4%
5,CCCNC(=O)c1ccc(N2CCC3(CC2)CC(c2ccccc2)=NO3)c(NC(=O)c2cccc(OC)c2)c1,77.4% (active)
6,Cc1nnc2n(c1=O)C(CS(=O)(=O)c1ccccc1)CS2 (configuration not stated),9.4%
7,COc1cc2c(cc1OC)C(c1ccc(-c3ccccc3Cl)o1)=NCC2,75.2% (active)
8,CC(=O)Nc1cn(-c2ccccc2)nc1-c1ccccc1,-27.2%
9,CCCC(=O)NC(c1cccs1)c1cc(Cl)c2cccnc2c1O (configuration not stated),55.3% (active)
10,CCOC(=O)N1CCN(S(=O)(=O)c2cc(Br)cnc2N)CC1,10.4%
11,COc1ccc(C(=O)Nc2sc3c(c2C(=O)O)CC(C)(C)OC3)cc1,-23.2%
12,O=C(O)c1ccc(/C=C2\CCCc3c2nc2ccccc2c3C(=O)O)cc1,-24%
13,O=C1c2cccc3cc([N+](=O)[O-])cc(c23)C(=O)N1/N=C/c1ccc(O)cc1O,8.5%
14,C=CCN(CC=C)C(=S)NC(=O)c1ccc(C)c(Br)c1,108% (active)
15,CCc1cccc2c(C(=O)COC(=O)c3cccc(S(=O)(=O)N(C)C4CCCCC4)c3)c[nH]c12,77.3% (active)
16,N#C/C(=C\c1ccc([N+](=O)[O-])o1)c1nc2ccccc2[nH]1,96.8% (active)
17,CC(C)c1cc(NC(=O)CSc2nnc(-c3ccccc3F)n2C)on1,18.2%
18,CCc1nnc(NC(=O)c2nn(-c3ccccc3)nc2C)s1,-6.6%
19,O=C(O)/C=C/C(=O)NC1CCS(=O)(=O)C1 (configuration not stated),99.9% (active)
20,Clc1ccc(C2=NN(c3ccccc3)C(c3ccco3)C2)cc1 (configuration not stated),-9.1%
21,CN(C)c1ccc(/C=C/c2cc[n+](C)cc2)cc1,25%
22,Cc1ccc(-c2cc(C)nc3ncnn23)cc1,-4.1%
23,CCO[C@H]1OC(C(=O)NC2CC2)=C[C@@H](c2ccc(C(F)(F)F)cc2)[C@@H]1CCCO,1.4%
24,O=C(Nc1nnc(C(F)(F)F)s1)c1c(F)cccc1F,2%
25,COc1cc2c(cc1OC)CN(C(=O)CSc1nc(N)c(C#N)cc1C#N)CC2,6.8%

row,SMILES,inhibition
1,O=C1C=C(c2cccs2)C[C@H](c2ccccc2)[C@H]1n1nnc([N+](=O)[O-])n1,42.1%
2,CCN(CC)S(=O)(=O)N1CCC(C(=O)NCc2ccco2)CC1,22%
3,O=C(Nc1cccc([N+](=O)[O-])c1)Nc1cccc([N+](=O)[O-])c1,-8.2%
4,Cc1cccc(C(=O)Oc2ccccc2C(=O)N2CCOCC2)c1,-8.5%
5,CC1=C(C(=O)OCc2ccccc2)C(c2cccc(Cl)c2Cl)NC(=O)N1CCCCCC(=O)O (configuration not stated),8.9%
6,CCC(C)Oc1cc(-c2ccnc(Nc3cccc(Cl)c3)n2)ccn1 (configuration not stated),47% (active)
7,COc1cc(SC)ccc1C(=O)Nc1nc(C)cs1,91.9% (active)
8,CS(=O)(=O)c1nc(-c2ccccc2)cc(C(F)(F)F)n1,-5.3%
9,O=C(Nc1scc(-c2cccs2)c1C(=O)O)c1cccs1,-40.1%
10,O=C(Cc1cccc2ccccc12)N/N=C1\CCCc2ccccc21,13%
11,CN(C)c1ccc(/C=C/c2ccc3c4ccccc4ccc3[n+]2-c2ccccc2)cc1,71.6% (active)
12,CCCCn1c(-c2csc3ccccc23)n[nH]c1=S,5.2%
13,COc1cccc(C2CC(c3ccc(Cl)cc3)Nc3nc(N)nn32)c1 (configuration not stated),13.7%
14,Cc1ccc(/C=C2/Sc3ccccc3N(CC(=O)NCC3CCCO3)C2=O)cc1 (configuration not stated),-4.1%
15,CC(=O)Nc1cccc(CP(=O)(c2ccccc2)c2ccccc2)c1,-3.5%
16,COC(=O)CCc1ccc(O)cc1,-24%
17,CC(/C=C1\SC(=S)N(CC(=O)O)C1=O)=C\c1ccccc1,-14.7%
18,Cc1nc(NCc2ccc3c(c2)OCO3)c2oc3ccccc3c2n1,15.2%
19,COc1ccccc1-c1cc(C(=O)Nc2ccccc2SC)no1,-10%
20,S=c1sc2c(N3CCOCC3)ncnc2n1-c1ccccc1,9%
21,COc1ccc(Oc2ccc(N/C=C3\CCCC3=O)cc2)cc1,-29.4%
22,O=C(CSc1nnnn1-c1ccccc1)Nc1ccc(Cl)cc1,18.8%
